# Most compounds without a hit are left out; they make up all but 0.5% or so of the library.
# phage Ecoli inh: E. coli growth loss with phage present | growth absorbance | inhibition, % at 11.9 µM | actives 0.26% (n = 360,000); in the data active = inhibition above about 11%
# AddAB inh: less growth of phage-infected E. coli with AddAB. AID 435030. E. coli expressing H. pylori AddAB, absorbance growth. actives 0.29% (n = 330,000). inhibition, % at 11.9 µM; in the data active = inhibition above about 12%
# E coli growth-1: E. coli growth inhibition; Escherichia coli growth, OD600, 23 h; active compounds read low; OD600 absorbance (concentration not given with the values); actives 0.21% (n = 330,000); AID 1053175;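 active = OD600 absorbance below the run mean of sample wells minus 3.6 SD, in any replicate, cut at about 0.56 in these data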
# E coli growth-2: bacterial growth inhibition, counter-screen for AddAB inhibitors. E. coli V3065 growth, OD600 absorbance, 18 h. inhibition, % at 11.9 µM. actives 0.27% (n = 330,000). AID 449728;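 active = inhibition above the campaign's mean inhibition across all tested compounds plus 3 SD, cut at about 9.9% in these data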;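 note: uninfected addAB+ strain grown without phage in ampicillin broth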
# Tat export inh: E. coli Tat transport inhibition | actives 0.036% (n = 340,000) | E. coli MC4100 TorA-mCherry Tat export, fluorescence | AID 488895 | inhibition, % at 10 µM;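 active = mean replicate inhibition at least 50% and at least half of replicates individually reaching 50%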;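 note: exported cargo escapes ClpAP degradation while cytoplasmic cargo is degraded and loses fluorescence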
# Hits are given with their value; i = inactive; nt = no result shown.
SMILES,phage Ecoli inh,AddAB inh,E coli growth-1,E coli growth-2,Tat export inh
CSc1nc2cc(Oc3cccc(Cl)c3Cl)c(Cl)cc2[nH]1,i,i,0.461,i,i
Oc1c(Cl)cc(Cl)cc1CNc1ccccn1,i,nt,i,nt,i
Nc1ncnc2c1ncn2[C@@H]1O[C@H](CO)[C@@H](O)[C@@H]1O,i,i,nt,i,i
CCC(=O)N1CC2(CC(c3cccc([N+](=O)[O-])c3)=NO2)CC1C(=O)NCC(N)=O (stereo unspecified),nt,nt,i,nt,nt
COc1ccc(-c2ccc(-c3noc(-c4ccccc4OC)n3)c(OC)n2)cc1,i,i,i,i,52.6
CC1(C)C(O)CC[C@@]2(C)C1CC[C@]1(C)C2C(=O)C=C2C3C[C@@](C)(C(=O)O)CC[C@]3(C)CC[C@]21C (stereo partly specified),nt,nt,i,nt,nt
O=[N+]([O-])c1ccc(Sc2cccc[n+]2[O-])c2nonc12,60.1,nt,0.0865,nt,139.3
C=Cn1cc[n+](CC(=O)c2ccc(-c3ccccc3)cc2)c1,i,i,i,13.0,i
N=c1n(Cc2ccccc2)c2ccccc2n1CC(O)COc1ccc(Cl)cc1Cl (stereo unspecified),i,nt,0.5,nt,i
Cc1onc(-c2ccccc2)c1C(=O)OCC(=O)Nc1ccccc1,i,nt,i,nt,i
N#CC(=Cc1ccc(Oc2ccc(C(F)(F)F)cc2[N+](=O)[O-])cc1)c1nc2ccccc2[nH]1,nt,nt,i,nt,nt
CC[C@H]1OC(=O)[C@H](C)[C@@H](O[C@H]2C[C@@](C)(OC)[C@@H](O)[C@H](C)O2)[C@H](C)[C@@H](O[C@@H]2O[C@H](C)C[C@H](N(C)C)[C@H]2O)[C@](C)(O)C[C@@H](C)C(=NOCOCCOC)[C@H](C)[C@@H](O)[C@]1(C)O,i,i,nt,11.4,i
Cc1cc(OCCCCn2ccnc2)cc(C)c1Cl,i,i,0.5,i,i
O=C(NN=Cc1ccc[nH]1)c1cc(-c2ccc(Cl)cc2)nc2ccccc12,nt,nt,i,nt,nt
O=C(Cc1cccs1)NNC(=S)NC(=O)c1ccco1,i,i,0.32,i,i
N#CC(c1ccc(Cl)cc1)c1ccc2c(C(F)(F)F)cc(C(F)(F)F)nc2n1 (stereo unspecified),15,i,i,i,i
O=C(Nc1ccc(Cl)c(Cl)c1)Nc1ccon1,i,i,0.538,i,i
c1ccc(CNc2nc(NCc3ccccc3)c3ccccc3n2)cc1,nt,i,0.439,i,i
C#CCNC(=O)C1=CC(c2coc3ccccc3c2=O)C(CCCO)C(OCC)O1 (stereo unspecified),nt,nt,i,nt,nt
O=[N+]([O-])c1ccccc1Nc1c2ccccc2nc2ccccc12,i,i,i,i,i
O=C(O)CN1C(=O)/C(=C\c2cc([N+](=O)[O-])ccc2OCc2ccccc2Cl)SC1=S,i,i,0.54,i,i
CS(=O)(=O)c1ccc(C(O)C(CO)NC(=O)C(Cl)Cl)cc1 (stereo unspecified),nt,nt,0.38,nt,nt
CCN1CSC(=S)N(Cc2ccc(OC)cc2)C1,i,i,0.495,i,i
Oc1c(C(c2cccs2)N2CCN(c3ccccc3)CC2)ccc2cccnc12 (stereo unspecified),nt,i,nt,i,nt
O=C(NN=Cc1ccc2c(c1)OCO2)c1ccc(Cn2cc([N+](=O)[O-])cn2)o1,nt,nt,i,nt,nt
SMILES,phage Ecoli inh,AddAB inh,E coli growth-1,E coli growth-2,Tat export inh
CC1CN(C(C)CO)C(=O)c2cccc(NC(=O)c3ccncc3)c2OC1CN(C)C(=O)Nc1ccc2c(c1)OCO2 (stereo unspecified),nt,nt,i,nt,nt
CNCC(Cc1ccccc1)NCC(Cc1cccc2ccccc12)NCCc1ccc(C)cc1 (stereo unspecified),nt,nt,0.0475,nt,nt
CC(O)C1O[C@]2(C)CCCC1O2 (stereo partly specified),nt,nt,i,nt,nt
O=C(Oc1ccc(Cl)c2cccnc12)c1cccnc1,i,i,0.37,i,i
Cc1ccc(CN=c2c([N+](=O)[O-])nn(-c3ccc4c(c3)OCCO4)n2O)cc1,i,i,i,i,i
CCCCCC(=O)Nc1cccc(C2=NOC3(C2)CC(C(N)=O)N(C(=O)COc2ccc(Cl)cc2)C3)c1 (stereo unspecified),nt,nt,i,nt,nt
Clc1ccc(OCCCNCc2ccccc2)c2ccccc12,i,i,0.4,i,i
COc1cc(CN2CCCCCC2)cc(OC)c1OC,i,i,i,i,i
CN(C)S(=O)(=O)c1cccc(NC(=S)N/N=C/c2ccc(O)c(O)c2O)c1,10.9,nt,nt,nt,i
CC1(C)OC2C(COS(=O)(=O)O)OC(n3ccc(=O)[nH]c3=O)C2O1 (stereo unspecified),nt,nt,i,nt,nt
COc1ccc(CNc2ccc3c(c2)nc(C)n3C)cc1OC,i,i,i,13.3,i
O=c1[nH]cc(O)c(=O)[nH]1,i,i,i,i,i
COc1cc2c(cc1OC)CN(C(=S)Nc1ccccc1Cl)CC2,i,i,0.43,i,i
NS(=O)(=O)c1ccc(-c2ccc(/C=C3\C(=O)Nc4ccccc43)o2)cc1,nt,i,nt,i,nt
O=C1NC(Cc2ccccc2)C(=O)N1Cc1ccccc1 (stereo unspecified),i,nt,i,nt,i
c1ccc(-n2ncc3c(N4CCC5(CC4)OCCO5)ncnc32)cc1,i,i,i,i,i
O=C(NCc1ccc(Cl)cc1)C1CCN(S(=O)(=O)c2cccc3nonc23)CC1,i,i,0.53,i,i
O=C(COc1ccc([N+](=O)[O-])cc1)Nc1cc(S(=O)(=O)N2CCCCC2)ccc1N1CCCCC1,i,i,i,i,64
CC(=O)NC(c1ccccc1)c1cc([N+](=O)[O-])c2cccnc2c1O (stereo unspecified),i,i,i,i,i
CCn1cc(C(=O)O)c(=O)c2cnc(N3CCN(C(=S)NC(=O)c4ccc(OC)cc4)CC3)nc21,i,i,0.43,i,i
O=c1c2cc(Br)ccc2nc(-c2ccc(Cl)cc2)n1O,i,i,i,i,i
O=[N+]([O-])c1ccc(N=Nc2c(Cl)cc(O)cc2Cl)cc1,i,i,0.4,i,i
Nc1nc2ccccc2n1Cc1ccc(Cl)c(Cl)c1,i,i,0.44,i,i
O=[N+]([O-])c1nn(-c2ccc3c(c2)OCCO3)n(O)c1=NCCCO,i,i,i,14,i
CCOc1ccc(NC(=O)COC(=O)CC2CCCCC2)cc1,12,i,i,i,i
SMILES,phage Ecoli inh,AddAB inh,E coli growth-1,E coli growth-2,Tat export inh
Cc1cc(C=C2C(=O)N(C)C(=S)N2C)ccc1N1CCCC1,nt,nt,i,nt,nt
Cc1nnc(NC(=O)c2ccc(N3CCCC3=O)cc2)s1,i,nt,i,nt,i
Cc1c(NC(=O)COc2cccc(F)c2)c(=O)n(-c2ccccc2)n1C,i,i,i,i,i
CCn1cc(C(=O)O)c(=O)c2cnc(N3CCN(C(=S)NC(=O)c4ccccc4)CC3)nc21,i,i,0.407,i,i
Cc1ccc(C(=O)NN=Cc2ccc([N+](=O)[O-])o2)cn1,nt,nt,0.438,nt,nt
CCOC(=O)NN=Cc1ccc([N+](=O)[O-])o1,nt,nt,0.455,nt,nt
COC(=O)c1c(NC(=S)NN2CCN(C)CC2)sc2c1CCC(C)C2 (stereo unspecified),i,i,0.485,i,i
COc1ccc2nc(NC(=O)c3ccc([N+](=O)[O-])o3)sc2c1,i,i,0.484,i,i
